Out of some 3,200 compounds screened, about 300 (9.4%) showed activity. The sample holds actives, similar compounds and a random draw of the others, so the mix is not that of the screen. A number with no mark means an inactive call.

The assay has as its system A673/TR/shEF. Briefly: cell viability (LOESS-normalised, relative to median of negative controls) (log2 ratio); higher = more viable cells (less compound effect), active = hit call of the paper (over 3 MAD below the median). The conditions noted are these: treatment time: 72 h. An outline of the steps:
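A673/TR/shEF Ewing sarcoma cells (1,500 per well, 384-well plates) were grown with or without doxycycline to induce EWS-FLI1 shRNA knockdown, starting 24 h before compounds. Library compounds at two or more concentrations, with DMSO controls, were added for three days. Cell viability was read by CellTiter-Glo luminescence on an Envision reader, then LOESS-corrected per plate, divided by the median of negative controls and log2-transformed. Hits were wells at least three median absolute deviations from the median of all screened wells.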

[1] abbreviates: 0.025 µM, library screen: screen1, EWS-FLI1 expression: high (no doxycycline).
The mark [2] stands for this setting: 0.025 µM, library screen: screen1, EWS-FLI1 expression: low (doxycycline-induced shRNA knockdown).
Setting [3] is: 0.103 µM, library screen: screen3, EWS-FLI1 expression: high (no doxycycline).
[4] abbreviates: 0.103 µM, library screen: screen3, EWS-FLI1 expression: low (doxycycline-induced shRNA knockdown).
[5] abbreviates: 0.25 µM, library screen: screen1, EWS-FLI1 expression: high (no doxycycline).
[6] abbreviates: 0.25 µM, library screen: screen1, EWS-FLI1 expression: low (doxycycline-induced shRNA knockdown).
Where [7] appears, read: 0.25 µM, library screen: screen2, EWS-FLI1 expression: high (no doxycycline).
The mark [8] stands for this setting: 0.25 µM, library screen: screen2, EWS-FLI1 expression: low (doxycycline-induced shRNA knockdown).
Setting [9] is: 0.308 µM, library screen: screen3, EWS-FLI1 expression: high (no doxycycline).
Setting [10] is: 0.308 µM, library screen: screen3, EWS-FLI1 expression: low (doxycycline-induced shRNA knockdown).
The mark [11] stands for this setting: 0.926 µM, library screen: screen3, EWS-FLI1 expression: high (no doxycycline).
Setting [12] is: 0.926 µM, library screen: screen3, EWS-FLI1 expression: low (doxycycline-induced shRNA knockdown).
The mark [13] stands for this setting: 2.5 µM, library screen: screen1, EWS-FLI1 expression: high (no doxycycline).
[14] abbreviates: 2.5 µM, library screen: screen1, EWS-FLI1 expression: low (doxycycline-induced shRNA knockdown).
Setting [15] is: 2.5 µM, library screen: screen2, EWS-FLI1 expression: high (no doxycycline).
The mark [16] stands for this setting: 2.5 µM, library screen: screen2, EWS-FLI1 expression: low (doxycycline-induced shRNA knockdown).
The mark [17] stands for this setting: 2.8 µM, library screen: screen3, EWS-FLI1 expression: high (no doxycycline).
[18] abbreviates: 2.8 µM, library screen: screen3, EWS-FLI1 expression: low (doxycycline-induced shRNA knockdown).
[19] abbreviates: 8.3 µM, library screen: screen3, EWS-FLI1 expression: high (no doxycycline).
[20] abbreviates: 8.3 µM, library screen: screen3, EWS-FLI1 expression: low (doxycycline-induced shRNA knockdown).
The mark [21] stands for this setting: 25 µM, library screen: screen1, EWS-FLI1 expression: high (no doxycycline).
Where [22] appears, read: 25 µM, library screen: screen1, EWS-FLI1 expression: low (doxycycline-induced shRNA knockdown).
Where [23] appears, read: 25 µM, library screen: screen3, EWS-FLI1 expression: high (no doxycycline).
Setting [24] is: 25 µM, library screen: screen3, EWS-FLI1 expression: low (doxycycline-induced shRNA knockdown).

Consider `c1ccc([C@H]2CN3CCSC3=N2)cc1`, for which the “cell viability (log2)” value was 0.0743 under setting [1]; 0.0216 under setting [2]; 0.103 under setting [3]; 0.000516 under setting [4]; 0.0991 under setting [5]; 0.0737 under setting [6]. Further, the “cell viability (log2)” value is, setting by setting: under setting [7], 0.069; under setting [8], 0.0838; under setting [9], 0.127; under setting [10], 0.0938; under setting [11], 0.0997; under setting [12], 0.0447. For the same compound, the “cell viability (log2)” value runs as follows: under setting [13], -0.0948 (active); under setting [14], 0.0839; under setting [15], 0.126; under setting [16], 0.0627; under setting [17], 0.136; under setting [18], 0.0913. Also, the “cell viability (log2)” value under setting [19] is 0.12; the “cell viability (log2)” value under setting [20] is 0.085; the “cell viability (log2)” value under setting [21] was -0.295 (active); the “cell viability (log2)” value under setting [22] is -0.0899; the “cell viability (log2)” value under setting [23] is 0.0427; the “cell viability (log2)” value under setting [24] is 0.11.

For `c1ccc(C2CN3CCSC3=N2)cc1` (stereo not drawn), the “cell viability (log2)” value by setting is: under setting [1], 0.0711; under setting [2], 0.0575; under setting [5], 0.0459; under setting [6], 0.00911; under setting [7], 0.102; under setting [8], 0.0185. In addition, the “cell viability (log2)” value under setting [13] is -0.215 (active); the “cell viability (log2)” value under setting [14] is 0.107; the “cell viability (log2)” value under setting [15] is 0.166; the “cell viability (log2)” value under setting [16] was 0.00181; the “cell viability (log2)” value under setting [21] is -0.261 (active); the “cell viability (log2)” value under setting [22] is 0.0697.

As to `CC(=O)O[C@@H]1C=C[C@@]2(C)C(C[C@@H](OC(C)=O)[C@@]3(C)C4=CC(=O)O[C@@H](c5ccoc5)[C@]4(C)CCC23)C1(C)C` (stereo partly drawn), the “cell viability (log2)” value is 0.0555 under setting [5], 0.12 under setting [6], 0.1 under setting [13] and 0.125 under setting [14].

On to `CC(=O)O[C@@H]1CC[C@@]2(C)C(=CC=C3[C@@H]4CC[C@H]([C@H](C)/C=C/[C@H](C)C(C)C)[C@@]4(C)CC[C@@H]32)C1`, for which the “cell viability (log2)” value runs as follows: under setting [5], 0.0486; under setting [6], 0.129; under setting [13], 0.176; under setting [14], 0.156.

As for `[Cl][Pt+2][Cl].[NH2-].[NH2-]`, the “cell viability (log2)” value by setting is: (0.025 µM, library screen: screen2, EWS-FLI1 expression: high (no doxycycline)) 0.0701; (0.025 µM, library screen: screen2, EWS-FLI1 expression: low (doxycycline-induced shRNA knockdown)) 0.092; under setting [3], 0.0436; under setting [4], 0.101; under setting [5], 0.0699; under setting [6], 0.0806. For the same compound, the “cell viability (log2)” value under setting [7] is 0.126; the “cell viability (log2)” value under setting [8] was 0.0568; the “cell viability (log2)” value under setting [9] was 0.119; the “cell viability (log2)” value under setting [10] was 0.0647; the “cell viability (log2)” value under setting [11] was 0.132; the “cell viability (log2)” value under setting [12] was 0.00232. Further, the “cell viability (log2)” value was 0.0557 under setting [13]; 0.0761 under setting [14]; 0.062 under setting [15]; 0.0651 under setting [16]; 0.0695 under setting [17]; 0.05 under setting [18]. Besides, the “cell viability (log2)” value under setting [19] is 0.0685; the “cell viability (log2)” value under setting [20] was 0.0664; the “cell viability (log2)” value (25 µM, library screen: screen2, EWS-FLI1 expression: high (no doxycycline)) was 0.079; the “cell viability (log2)” value (25 µM, library screen: screen2, EWS-FLI1 expression: low (doxycycline-induced shRNA knockdown)) was 0.0718; the “cell viability (log2)” value under setting [23] is 0.135; the “cell viability (log2)” value under setting [24] was 0.0626.

Source of the values: the supplement of paper PMC6089552.
